A short description of assay [1]: qHTS Assay for Lipid Storage Modulators (AID 1519). As to activity change, negative = inhibition: % is scaled to controls: 0 for no effect and ±100 for the full control effect. Particulars: Drosophila S3 cells, BODIPY lipid droplet/cell ratio, laser cytometry, cells loaded with oleic acid. In outline: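 Cells seeded at 5,000 per well were treated with compounds over a concentration series and loaded with oleic acid (400 uM, as added). Lipid droplet fluorescence (488 nm excitation, 500-530 nm channel) was read by laser-scanning cytometry and normalized to 20 uM Triacsin C.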
For orientation: In qHTS, concentration-response curves come from the screen itself.

Assay [2] is described as follows: Cell Viability - LYMP1-002 - Assay at 24 hr (AID 993; active = well fitted curve in the direction sought with a large enough effect; an effect the other way counts as inactive or inconclusive; also: % is scaled to controls: 0 for no effect and ±100 for the full control effect). Particulars: LYMP1-002 lymphoblastoid cells viability; series mostly up to 92.2 µM. In outline: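 Viability was judged from intracellular ATP using a luciferase read-out, following a 24-hour compound incubation at 37 C of lymphoblastoid cells seeded at 2500 per well. Concentration-response data were fitted to the Hill equation for AC50.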

Assay [3] is described as follows: Cell Viability - LYMP1-002 - Assay at 40 hr (AID 994; active = well fitted curve in the direction sought with a large enough effect; an effect the other way counts as inactive or inconclusive;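 also: 0% = DMSO only and full inhibition = 92 µM tetraoctylammonium bromide; nearly all actives have a fitted effect of over 60% in size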). Particulars: LYMP1-002 lymphoblastoid cell viability; series mostly up to 92.2 µM. A digest of the protocol: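 Concentration-dependent ATP loss after 40 hr treatment at 37 C defined toxicity; AC50 values were obtained by fitting the standard Hill equation.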
Assay [4] is described as follows: qHTS Assay for Identification of Small Molecule Inducers of Hypoxia Response (AID 2120; active = well fitted curve in the direction sought with a large enough effect in the signal ratio, with a control signal flat, not every such curve was filed as active; the % refers to the signal ratio; also: 0% is about no effect). Particulars: hypoxia response reporter cells, beta-lactamase ratio readout; series mostly up to 104 µM. In outline: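 HRE-bla ME-180, 2500 cells/well, 0.5% dialyzed FBS medium; cpd titration, 17 h 37 degrees C; CCF4 2.5 h RT; Ex 405, Em 460/530 ratio -> %Activity, AC50.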
For assay [5], the target named is Alpha-galactosidase A (Homo sapiens) (UniProt P06280). Nature of the assay: Counterscreen for Glucocerebrosidase Inhibitors: qHTS Assay for Human alpha-Galactosidase at pH 4.5 (AID 992; active = well fitted curve in the direction sought with a large enough effect; an effect the other way counts as inactive or inconclusive; also: 0% is about no effect). Particulars: purified enzyme, fluorogenic substrate; series mostly up to 76.9 µM. In outline:
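Fluorogenic 1536-well qHTS at pH 4.5 (citrate, Tween-20): 2 nM enzyme, 80 uM 4-MU-alpha-galactoside, 20 min room temperature, NaOH/glycine stop. Titration 0.7 nM to 77 uM, data normalized to no-enzyme and full-activity controls, Hill-fitted AC50.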
Background: The purpose of a counterscreen is to sort out artefacts and off-target activity.

The target in assay [6] is alpha-glucosidase (Oryza sativa, rice) (UniProt Q653V4). Nature of the assay: Counterscreen for Glucocerebrosidase Inhibitors: qHTS Assay for Rice alpha-Glucosidase at pH 5.0 (AID 997; active = well fitted curve in the direction sought with a large enough effect; an effect the other way counts as inactive or inconclusive;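 also: 0% = full activity with enzyme and -100% = basal without enzyme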). Particulars: rice alpha-glucosidase enzyme activity; series mostly up to 76.9 µM. In outline:
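Endpoint fluorogenic assay at pH 5.0: compounds (0.7 nM to 77 uM) titrated against 4 nM rice enzyme and 400 uM 4-MU-alpha-glucoside for 20 min at room temperature; NaOH/glycine stop, read ex 365/em 440 nm, Hill-fitted AC50.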

The mark [7] stands for this setting: measured here: cell count channel max response.
Where [8] appears, read: measured here: lipid channel max response.

Where “and” joins values, the source holds several entries; their conditions need not be identical. Equal entries are not always repeated. Records with an inconclusive call do not appear. Calls of active or inactive are those of the source. Unless noted, calls follow the shape of the full dose curve.

The text below walks through data of PubChem BioAssay (NCATS).

Sequence of Alpha-galactosidase A (Homo sapiens) (P06280 whole entry, looked up): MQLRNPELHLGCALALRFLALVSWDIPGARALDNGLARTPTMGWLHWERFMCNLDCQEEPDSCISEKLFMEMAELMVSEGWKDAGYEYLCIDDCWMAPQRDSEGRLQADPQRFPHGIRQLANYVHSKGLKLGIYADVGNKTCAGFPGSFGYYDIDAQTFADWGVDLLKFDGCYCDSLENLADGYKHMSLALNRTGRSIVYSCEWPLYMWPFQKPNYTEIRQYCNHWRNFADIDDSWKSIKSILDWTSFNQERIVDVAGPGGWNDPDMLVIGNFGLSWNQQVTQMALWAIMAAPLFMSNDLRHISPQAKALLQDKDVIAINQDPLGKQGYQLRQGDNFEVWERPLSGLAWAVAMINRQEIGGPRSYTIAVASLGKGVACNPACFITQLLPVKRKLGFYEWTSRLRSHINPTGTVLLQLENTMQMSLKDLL

In the case of `CCCCCC(C)N` (centres undefined), the activity change, negative = inhibition in assay [1] (at 57.5 µM (top of the series)) is -8.69% (inactive). For the same compound, the max response in assay [1] (setting [7]) is -12.5%; in assay [1] (setting [8]), -21.2%.
In the same order, the values of `COc1ccccc1OCC(O)CO` (centres undefined) are 8.3% (inactive), -0.08% and 10.1%.
In the case of `CC[N+](CC)(CC(=O)Nc1c(C)cccc1C)Cc1ccccc1`, the activity change, negative = inhibition in assay [1] (at 25.7 µM (top of the series)) is -1.02% (inactive). Further, the max response in assay [1] (setting [7]) was -6.23%; in assay [1] (setting [8]), -4.81%.
Regarding `NS(=O)(=O)c1cc(C2(O)NC(=O)c3ccccc32)ccc1Cl` (centres undefined), the activity change, negative = inhibition in assay [1] (at 57.5 µM (top of the series)) is 3.99% (inactive). For the same compound, the max response in assay [1] (setting [7]) is 20%; in assay [1] (setting [8]), 27%.
Take `CCS(=O)(=O)CCn1c([N+](=O)[O-])cnc1C`: the activity change, negative = inhibition is -0.644% (inactive) in assay [1] (at 25.7 µM (top of the series)) and 8.24% (inactive) in assay [1] (at 57.5 µM (top of the series)). Also, the max response in assay [1] (setting [7]) is -6.2% and 14.4%; in assay [1] (setting [8]), -8.29% and 29%.
Take `O=C(O)c1ccccc1C(=O)Nc1ccc(S(=O)(=O)Nc2nccs2)cc1`: the values for the activity change, negative = inhibition in assay [1] (at 25.7 µM (top of the series)) and in assay [1] (at 57.5 µM (top of the series)) were -0.565% (inactive) and 12.9% (inactive), respectively. For the same compound, the max response in assay [1] (setting [7]) is -5.87% and 21%; in assay [1] (setting [8]), -9.76% and 42%.
For `Cc1c(NC(C)C)c(=O)n(-c2ccccc2)n1C`, the activity change, negative = inhibition in assay [1] (at 25.7 µM (top of the series)) was 1.53% (inactive); in assay [1] (at 57.5 µM (top of the series)) it was 9.46% (inactive). For the same compound, the max response was 12.2% and 13.2% in assay [1] (setting [7]); 14.1% and 25.6% in assay [1] (setting [8]).
`O=C(O)COC(=O)Cc1ccccc1Nc1c(Cl)cccc1Cl`: the activity change, negative = inhibition in assay [1] (at 25.7 µM (top of the series)) was 1.87% (inactive). In addition, the max response in assay [1] (setting [7]) was -9.2%; in assay [1] (setting [8]) it was -7.55%.
As for `CCOC(N)=O`, the activity change, negative = inhibition in assay [1] (at 57.5 µM (top of the series)) was 5.36% (inactive). Besides, the max response in assay [1] (setting [7]) is 18.8%; in assay [1] (setting [8]), 25.8%.
As to `CC(=O)N[C@@H](CC(C)C)C(=O)O`, the activity change, negative = inhibition in assay [1] (at 25.7 µM (top of the series)) was -0.448% (inactive). Moreover, the max response in assay [1] (setting [7]) was -13.9%; in assay [1] (setting [8]), -14.5%.
As for `Cn1c([N+](=O)[O-])cnc1COC(N)=O`, the activity change, negative = inhibition is 1.17% (inactive) in assay [1] (at 25.7 µM (top of the series)) and 7.17% (inactive) in assay [1] (at 57.5 µM (top of the series)). Also, the max response is -1.45% and 4.32% in assay [1] (setting [7]); -3% and 14.5% in assay [1] (setting [8]).
For the compound `Cc1cccc(Nc2ccccc2C(=O)O)c1C`, the activity change, negative = inhibition in assay [1] (at 25.7 µM (top of the series)) was -1.13% (inactive); in assay [1] (at 57.5 µM (top of the series)), 13.8% (inactive). Further, the max response was -7.11% and 0.438% in assay [1] (setting [7]); -8.71% and 19.7% in assay [1] (setting [8]).
On to `CC[N+](C)(CC)CCOC(=O)C1c2ccccc2Oc2ccccc21`, for which the activity change, negative = inhibition in assay [1] (at 25.7 µM (top of the series)) is -1.37% (inactive). For the same compound, the max response in assay [1] (setting [7]) was -9.32%; in assay [1] (setting [8]), -11.4%.
Consider `C[C@@H]1CCC[C@H](C)N1`, for which the activity change, negative = inhibition in assay [1] (at 25.7 µM (top of the series)) is -3.01% (inactive). The max response is -4.31% in assay [1] (setting [7]) and -8.89% in assay [1] (setting [8]).
As for `O=C(O)c1cc(=O)c2ccccc2o1`, the activity change, negative = inhibition in assay [1] (at 57.5 µM (top of the series)) is 0.609% (inactive). The max response stood at 15.2% in assay [1] (setting [7]) and 23.7% in assay [1] (setting [8]).
For the compound `NS(=O)(=O)c1cc2c(cc1C(F)(F)F)NCNS2(=O)=O`, the activity change, negative = inhibition in assay [1] (at 25.7 µM (top of the series)) was -1.44% (inactive); in assay [1] (at 57.5 µM (top of the series)), 2.96% (inactive). In addition, the max response in assay [1] (setting [7]) was -0.735% and 18.6%; in assay [1] (setting [8]), -2.63% and 23.7%.
Consider `O=C(O)CCCCC1CCSS1` (centres undefined), for which the result in assay [2] and in assay [3] was inactive. Also, the activity change, negative = inhibition in assay [1] (at 57.5 µM (top of the series)) is 3.99% (inactive). Besides, the max response stood at 11.5% in assay [1] (setting [7]) and 16.4% in assay [1] (setting [8]).
For the compound `CCN(CC)C(=O)c1cccc(C)c1`, the compound was classed as inactive in assay [2], in assay [3] and in assay [4]. Further, the activity change, negative = inhibition in assay [1] (at 57.5 µM (top of the series)) is 7.23% (inactive). Besides, the results for the max response in assay [1] (setting [7]) and in assay [1] (setting [8]) were 15.5% and 28.9%, respectively.
For `Nc1ccc(S(=O)(=O)c2ccc(N)cc2)cc1`, the result in assay [2] and in assay [3] was inactive. In assay [1] (at 25.7 µM (top of the series)), the activity change, negative = inhibition is -0.694% (inactive). The figures for the max response in assay [1] (setting [7]) and in assay [1] (setting [8]) were 4.2% and 4.3%, respectively.
`FC(F)(F)C(Cl)Br` (centres undefined): the call in assay [2], in assay [3] and in assay [4] was inactive.
`CC(=O)OCC(COC(C)=O)OC(C)=O`: the call in assay [2], in assay [3] and in assay [4] was inactive.
Consider `NC(=O)CC[C@@H](N)C(=O)O`, for which the compound was classed as inactive in assay [5] and in assay [6].
For the compound `CC(=O)NS(=O)(=O)c1ccc(N)cc1`, the compound was classed as inactive in assay [2] and in assay [3]. The activity change, negative = inhibition in assay [1] (at 25.7 µM (top of the series)) is -1.25% (inactive); in assay [1] (at 57.5 µM (top of the series)), 7% (inactive). The max response in assay [1] (setting [7]) was 0.487% and 9.27%; in assay [1] (setting [8]), -1.3% and 19.7%.
As for `NCc1ccc(S(N)(=O)=O)cc1`, the activity change, negative = inhibition in assay [1] (at 25.7 µM (top of the series)) is -2.86% (inactive); in assay [1] (at 57.5 µM (top of the series)), 9.84% (inactive). Also, the max response in assay [1] (setting [7]) was -7.52% and 18.9%; in assay [1] (setting [8]) it was -8.55% and 31.3%.
`O=C1C(c2[nH]c3ccccc3c2O)=Nc2ccccc21`: the result in assay [2], in assay [3] and in assay [4] was inactive.
As to `CCCCCC(N)=O`, the result in assay [2], in assay [3] and in assay [4] was inactive.
